Assay results as given in PubChem BioAssay (Tox21).
Inconclusive results are not listed. Values without a mark were called inactive. Calls of active or inactive are those of the source. The call rests on the fitted dose curve; in most records, active means well fitted inhibition curve with a large enough effect in the repeat runs; inconclusive means weak or mixed curves; inactive means no such curve, though single readings can be large or run the other way.

What follows are compounds tested against Aromatase (Homo sapiens) (UniProt P11511) (assay: qHTS assay to identify aromatase inhibitors (AID 743083; further: nearly all actives have a fitted effect of over 55% in size)). Conditions: MCF-7 aro ERE, testosterone-driven ERE luciferase, 24 h; series mostly up to 70.3 µM; activity, negative = inhibition: at the top concentration.
On the % scale 0 is the no-effect control and ±100 the full control effect; potency means the concentration at half of the fitted maximal effect.

Sequence of Aromatase (Homo sapiens) (P11511 whole entry, looked up): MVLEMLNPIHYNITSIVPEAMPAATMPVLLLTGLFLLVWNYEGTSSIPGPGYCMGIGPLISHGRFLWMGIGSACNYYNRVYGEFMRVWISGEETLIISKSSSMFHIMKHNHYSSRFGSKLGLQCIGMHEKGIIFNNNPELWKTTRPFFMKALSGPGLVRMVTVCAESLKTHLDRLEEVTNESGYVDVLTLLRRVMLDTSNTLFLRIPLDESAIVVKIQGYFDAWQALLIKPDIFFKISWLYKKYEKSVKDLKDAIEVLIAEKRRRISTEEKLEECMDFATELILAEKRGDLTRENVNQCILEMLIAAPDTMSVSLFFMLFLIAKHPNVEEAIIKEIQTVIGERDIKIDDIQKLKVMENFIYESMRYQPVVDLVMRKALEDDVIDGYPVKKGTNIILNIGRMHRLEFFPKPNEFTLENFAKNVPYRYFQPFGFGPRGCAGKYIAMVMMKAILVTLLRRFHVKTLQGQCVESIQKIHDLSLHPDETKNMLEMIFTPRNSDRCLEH

SMILES | activity, negative = inhibition | Potency
CC1CC(C)C(=O)C1=O (stereo not drawn) | 16.2% | 
CCCCN1CCCC1C(=O)Nc1c(C)cc(C)cc1C (stereo not drawn) | 20.3% | 
O=C(OCC(O)CO)c1ccccc1Nc1ccnc2cc(Cl)ccc12 (stereo not drawn) | 32.1% [at 32.5 µM] | 
CCCCCCCCN | -2.55% | 
O=Cc1c2ccccc2c(Cl)c2ccccc12 | 0.541% | 
CCC=CC#N | 12.7% | 
C=CC(=O)[O-].C=CC(=O)[O-].[Zn+2] | -1.86% | 
CC(C)=CCC1C(=O)N(c2ccccc2)N(c2ccccc2)C1=O | 63.7% | 
CO/N=C(/C(=O)N[C@@H]1C(=O)N2C(C(=O)O)=C(COC(N)=O)CS[C@H]12)c1ccco1 |  | inactive
C=C1CCC2CC1C2(C)C (stereo not drawn) | 0.55% | 
Cc1ccc(OC(=O)c2ccccc2O)cc1 | 34.4% | 
O=C(O)CCC(=O)C(=O)O |  | inactive
C=C1c2cccc(O)c2C(O)=C2C(=O)[C@]3(O)C(O)=C(C(N)=O)C(=O)[C@@H](N(C)C)[C@@H]3[C@@H](O)[C@H]12 | -1.03% [at 32.5 µM] | 
CC(C)C=O | 10.5% [at 95 µM] | 
CN1C(C(=O)Nc2ccccn2)=C(O)c2sccc2S1(=O)=O | 13.8% [at 32.5 µM] | 
Cc1cscn1 | 6.36% | 
CCC(OCCCOC)OC(C)=O (stereo not drawn) | 8.84% [at 95 µM] | 
CC/C=C1/OC(=O)c2ccccc21 | -4.32% | 
CCOC(=O)C1=C(C)NC(C)=C(C(=O)OC)C1c1cccc(Cl)c1Cl (stereo not drawn) | -18.1% | 

SMILES | activity, negative = inhibition | Potency
COc1cc(N)c(Cl)cc1C(=O)NC1CCN(CCCOc2ccc(F)cc2)CC1OC (stereo not drawn) | -1.65% [at 32.5 µM] | 
C=C(C)C(=O)OCCOCCOC(=O)C(=C)C | -14.5% | 
CC(=O)Oc1ccc([N+](=O)[O-])cc1CCl | -15% | 
O=C(Nc1cccc2c(=O)cc(-c3nn[nH]n3)oc12)c1ccc(OCCCCc2ccccc2)cc1 | -8.35% | 
Cc1ccccc1N=C(N)Nc1ccccc1C | 0.587% | 
CCOC(=O)OC(C)OC(=O)[C@@H]1N2C(=O)[C@@H](NC(=O)[C@H](N)c3ccccc3)[C@H]2SC1(C)C (stereo partly drawn) | -5.09% [at 32.5 µM] | 
CC1=Nc2ccc3ccccc3c2C1(C)C | -9.98% | 
CC(C)c1nc(CN(C)C(=O)N[C@H](C(=O)N[C@@H](Cc2ccccc2)C[C@H](O)[C@H](Cc2ccccc2)NC(=O)OCc2cncs2)C(C)C)cs1 | 39.6% | 
CC1=C(CC=O)C(C)(C)CCC1 | -3.87% | 
O=C(/C=C/c1ccccc1)OCCc1ccccc1 | 69% | 
CN1C(=O)OC(C)(C)C1=O |  | inactive
CCN(CC)CCNC(=O)COc1ccc(OC)cc1 | 2.44% | 
CC1CC(OC(=O)C(O)c2ccccc2)CC(C)(C)N1C (stereo not drawn) |  | inactive
Cc1ccc(CO)cc1 | 8.23% [at 95 µM] | 
NC1[C@H]2CN(c3nc4c(cc3F)c(=O)c(C(=O)O)cn4-c3ccc(F)cc3F)C[C@@H]12 (stereo partly drawn) |  | 473 nM (active)
CC(CO)CO | 18.4% [at 95 µM] | 
O=C1c2ccccc2C(=O)C1c1nc2ccccc2c(Br)c1O | 34.6% | 
CC(C)(O)c1ccc(CNC(=O)c2cccnc2Oc2ccc3nonc3c2)cc1 | 8.79% | 
CCCCCCCCCCC(=O)O | -11.4% [at 95 µM] | 
